High-throughput results deposited in PubChem BioAssay by several laboratories.
NTR1 ag: NTR1 (human) agonism | 330,000 tested, 0.17% active | P30989 | activation, % at 20 µM | NTR1-U2OS beta-arrestin-GFP spot imaging, agonist mode;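 active = activation at or above 40% of the spot to cytoplasm intensity ratio, with at least 20 cells analyzed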;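 also: 0% = DMSO without peptide and 100% = 100 nM NTR1 peptide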
Beta2AR agonist: agonists of human beta-2 adrenergic receptor inducing internalization; P07550; Am2.2-beta2AR cells, FAP receptor internalization, flow cytometry; response, % (concentration not given with the values); 340,000 tested, 0.43% active; AID 504454;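 active = response above a set limit, near 3 SD of response in nonfluorescent compounds, cut at about 42% in these data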
HTR2A ag: mouse HTR2A agonism via beta-arrestin recruitment | P35363 | CHO-K1 mHTR2A beta-arrestin complementation, luminescence; percent of 30 µM serotonin response | activation, % at 7.6 µM | 360,000 tested, 0.66% active;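 active = activation above a run cutoff, the mean activation of all tested compounds plus 3 SD, cut at about 14% in these data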;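 also: 0% = plate median of compound wells and 100% = 30 µM serotonin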
ABHD5-PLIN5 inh: blocks binding of human ABHD5 to perilipin-5; inhibition, % at 4 µM; AID 602281; Q00G26+Q8WTS1; 360,000 tested, 0.78% active; Split G. princeps luciferase complementation, luminescence, 4 h;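 active = inhibition above the mean inhibition across every tested compound plus 3 SD, cut at about 22% in these data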;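 also: 0% = DMSO only wells and the 100% control is not disclosed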
Target sequence (Q00G26 whole entry, looked up): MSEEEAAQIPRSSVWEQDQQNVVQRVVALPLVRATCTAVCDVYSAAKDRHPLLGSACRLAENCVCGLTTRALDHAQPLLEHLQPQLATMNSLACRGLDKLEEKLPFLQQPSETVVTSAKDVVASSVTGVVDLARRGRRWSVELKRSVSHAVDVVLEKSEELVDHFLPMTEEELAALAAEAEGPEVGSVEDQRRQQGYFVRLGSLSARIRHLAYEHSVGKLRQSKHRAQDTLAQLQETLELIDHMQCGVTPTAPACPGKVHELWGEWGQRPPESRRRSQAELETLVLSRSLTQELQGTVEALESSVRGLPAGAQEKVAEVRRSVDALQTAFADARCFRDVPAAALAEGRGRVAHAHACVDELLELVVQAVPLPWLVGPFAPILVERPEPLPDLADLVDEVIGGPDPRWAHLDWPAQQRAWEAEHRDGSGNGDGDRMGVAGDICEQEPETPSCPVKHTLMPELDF
Target sequence (Q8WTS1 whole entry, looked up): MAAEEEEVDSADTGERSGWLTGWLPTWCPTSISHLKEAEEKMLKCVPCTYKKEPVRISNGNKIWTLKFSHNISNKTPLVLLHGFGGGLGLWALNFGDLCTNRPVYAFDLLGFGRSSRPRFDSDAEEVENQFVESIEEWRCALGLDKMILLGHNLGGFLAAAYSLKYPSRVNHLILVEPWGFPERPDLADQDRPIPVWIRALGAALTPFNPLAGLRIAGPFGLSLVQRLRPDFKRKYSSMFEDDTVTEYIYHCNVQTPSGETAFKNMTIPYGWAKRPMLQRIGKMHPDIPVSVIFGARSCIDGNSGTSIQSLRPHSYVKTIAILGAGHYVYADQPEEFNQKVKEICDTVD
Exocytosis inh: lytic granule exocytosis inhibition. TALL-104 LAMP-1 surface exposure, flow cytometry; cells stimulated with thapsigargin and PMA. inhibition, % at 10 µM. 360,000 tested, 0.66% active;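 active = inhibition above about 55%, limit read from the data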
OPRM1 ag: activates human mu opioid receptor in HTR2A counterscreen; shares compounds with HTR2A ag; U2OS OPRM1 beta-arrestin PathHunter, luminescence; DMSO 0%, DAMGO 9.3 µM 100%; activation, % at 9.3 µM; 2,300 tested, 5.3% active; AID 624380;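 active = mean activation above the mean of DMSO-only wells plus 3 SD, cut at about 0.5% in these data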
m5-HT2A ag conf: mouse HTR2A agonism confirmed; shares compounds with HTR2A ag; CHO-K1 PathHunter beta-arrestin recruitment, luminescence; DMSO 0%, 30 µM serotonin 100%; activation, % at 7.6 µM; 2,300 tested, 19% active;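 active = mean activation across triplicates above the hit threshold derived in the original primary screen, cut at about 15% in these data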
Active calls of the source: *. In the library only some 2.3% were active in any assay of this set; here they are far more common.

How did COc1ccccc1CCNC(=O)CSc1nc(-c2ccco2)cc(C(F)(F)F)n1 do in these assays?
NTR1 ag: 0; Beta2AR agonist: -26; HTR2A ag: -1; ABHD5-PLIN5 inh: -9; Exocytosis inh: 15

What do the screens show for `O=C(c1ccco1)N1CCN(C(=O)c2ccc(CS(=O)c3ccc(Cl)cc3)o2)CC1` (configuration not stated)?
NTR1 ag: 1; Beta2AR agonist: -14; HTR2A ag: 15*; ABHD5-PLIN5 inh: 0; Exocytosis inh: -3; OPRM1 ag: -1; m5-HT2A ag conf: -3

Results for COc1cccc(C#CC2=CC(=O)C[C@H](c3ccc(F)cc3)C2)c1 ?
HTR2A ag: -1; ABHD5-PLIN5 inh: -1; Exocytosis inh: 3

How did CCOc1ccc(S(=O)(=O)NCCC(=O)NCc2ccc(OC)c(OC)c2)cc1 do in these assays?
NTR1 ag: 2; Beta2AR agonist: -3; HTR2A ag: 14*; ABHD5-PLIN5 inh: 1; Exocytosis inh: 1; OPRM1 ag: 1.5*; m5-HT2A ag conf: 8

What do the screens show for `O=C1C=C(c2n[nH]nc2-c2ccccc2)C[C@@H](c2ccc(F)cc2)C1`?
HTR2A ag: 15*; ABHD5-PLIN5 inh: -3; Exocytosis inh: 1; OPRM1 ag: -1; m5-HT2A ag conf: -4

What do the screens show for `CN([C@@H](Cc1ccc(OS(=O)(=O)c2cccc3cnccc23)cc1)C(=O)N1CCN(c2ccccc2)CC1)S(=O)(=O)c1cccc2cnccc12`?
NTR1 ag: 3; Beta2AR agonist: 22; HTR2A ag: 15*; ABHD5-PLIN5 inh: 2; Exocytosis inh: 2; OPRM1 ag: -1; m5-HT2A ag conf: 12

How did CCOc1ccc(C(=O)Cc2ccccc2)cc1 do in these assays?
Beta2AR agonist: -10; HTR2A ag: 1; ABHD5-PLIN5 inh: -3; Exocytosis inh: 6

How did C=CC[C@H](CC(=O)N(CCO)Cc1ccccc1)C(=O)NCCOC(=O)[C@H](CC=C)CC(=O)OC(C)(C)C do in these assays?
NTR1 ag: 0; Beta2AR agonist: 2; HTR2A ag: 3; ABHD5-PLIN5 inh: 0; Exocytosis inh: 0

What do the screens show for `O=C(Nc1ccccn1)C1CCN(C(=O)c2ccc(Cl)cc2)CC1`?
HTR2A ag: 9; ABHD5-PLIN5 inh: -3; Exocytosis inh: 6

Results for COc1cc(C2/C(=C(\O)c3ccc4c(c3)OCCO4)C(=O)C(=O)N2Cc2ccco2)ccc1O (configuration not stated) ?
NTR1 ag: 1; Beta2AR agonist: 4; HTR2A ag: -1; ABHD5-PLIN5 inh: 0; Exocytosis inh: 0

What do the screens show for `O=C(Cc1ccccc1F)NC1CCCN(Cc2ccc(Cl)cc2)C1` (configuration not stated)?
NTR1 ag: 0; Beta2AR agonist: 3; HTR2A ag: -9; ABHD5-PLIN5 inh: -6; Exocytosis inh: 45

How did NC(=S)N=Nc1c(O)n(CCCl)c2ccccc12 do in these assays?
NTR1 ag: 2; Beta2AR agonist: -5; HTR2A ag: 2; ABHD5-PLIN5 inh: -10; Exocytosis inh: 0

Results for Cc1cc(OC(C)C(=O)N(Cc2ccco2)C2CCS(=O)(=O)C2)cc(C)c1Cl (configuration not stated) ?
NTR1 ag: 9; Beta2AR agonist: -9; HTR2A ag: 17*; ABHD5-PLIN5 inh: 2; Exocytosis inh: -2; OPRM1 ag: -1; m5-HT2A ag conf: -1

What do the screens show for `O=C(Cn1cc(C(F)(F)F)ccc1=O)Nc1ccc2c(c1)OCO2`?
HTR2A ag: 17*; ABHD5-PLIN5 inh: 5; Exocytosis inh: 0; OPRM1 ag: -1; m5-HT2A ag conf: -3

Results for COc1c(Cl)cc(Cl)cc1/C=C/C(=O)c1ccc(NC(=O)c2cccs2)cc1 ?
NTR1 ag: 10; Beta2AR agonist: 32; HTR2A ag: -4; ABHD5-PLIN5 inh: 21; Exocytosis inh: -3
